The nature of assay [1]: qHTS assay for small molecules that induce genotoxicity in human embryonic kidney cells expressing luciferase-tagged ATAD5 (AID 651632). Note: nearly all actives have a fitted effect of over 15% in size. The method, boiled down: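 A rise in luciferase signal from ATAD5-tagged HEK293T cells marks genetic stress. Cells were exposed to compounds for 16 hr at 37C, 5% CO2, then luciferase was quantified after a 30 min room-temperature incubation with Amplite.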
For orientation: Quantitative high-throughput screening tests each substance at several concentrations.

Assay [2] is described as follows: qHTS assay to test for compound auto fluorescence at 590 nm (red) in HEK293 cells (AID 720679). The method, boiled down: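 Each well held 2,000 HEK293 cells in medium containing 10% dialyzed FBS. Following 4-5 hr attachment at 37C, 23 nL test compound or DMSO was added; plates sat overnight, and red fluorescence (540/590nm) was recorded.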
The target in assay [3] is Glucocorticoid receptor (Homo sapiens) (UniProt P04150). In words: qHTS assay to identify small molecule antagonists of the glucocorticoid receptor (GR) signaling pathway (AID 720692; active = well fitted inhibition curve with a large enough effect in the signal ratio in the repeat runs, not every such curve was filed as active; the % refers to the signal ratio; note: potency is the fitted concentration of half-maximal effect). The method, boiled down: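 Inhibition of dexamethasone-driven (5 nM final) beta-lactamase expression was measured in GRE-reporter HeLa cells over 18 h at 37C. Fluorescence was read after 2 h with the B/G FRET substrate at room temperature.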

Assay [4] is described as follows: qHTS assay to identify small molecule antagonists of the thyroid receptor (TR) signaling pathway - cell viability counter screen (AID 743064). Note: nearly all actives have a fitted effect of over 50% in size. Note: potency is the fitted concentration of half-maximal effect. In short, it runs like this: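 Compounds were tested on GH3.TRE-Luc cells in the presence of T3 at 1 nM final. Following 23.5 h at 37 °C, cell viability was quantified by CellTiter-Fluor.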
Assay [5] can be described thus: qHTS assay for small molecule activators of the heat shock response signaling pathway (AID 743210; active = well fitted activation curve with a large enough effect in the signal ratio in the repeat runs, with a control signal flat, not every such curve was filed as active; the % refers to the signal ratio;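 note: HeLa cells with beta-lactamase reporter driven by heat shock elements; series mostly up to about 63 µM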). In short, it runs like this: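 Activation of heat shock element-controlled beta-lactamase expression is measured in HeLa cells by LiveBLAzer FRET fluorescence, with compound exposure lasting 5 h at 37 C and substrate loading 2.5 h at room temperature.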
Assay [6] in a line: qHTS assay to identify small molecule agonists of the peroxisome proliferator-activated receptor delta (PPARd) signaling pathway - cell viability counter screen (AID 743211). Note: nearly all actives have a fitted effect of over 55% in size. Note: potency is the fitted concentration of half-maximal effect. The method, boiled down:
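Luminescent ATP viability assay (CellTiter-Glo, 30 min RT) in UAS-bla HEK293H cells carrying the PPAR delta reporter construct, 3000 cells/well, after a 17 h compound treatment at 37 C.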

Assay [7] deals with Peroxisome proliferator-activated receptor delta (Homo sapiens) (UniProt Q03181). Description: qHTS assay to identify small molecule antagonists of the peroxisome proliferator-activated receptor delta (PPARd) signaling pathway (AID 743215; active = well fitted inhibition curve with a large enough effect in the signal ratio in the repeat runs, not every such curve was filed as active; the % refers to the signal ratio;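 note: cells stimulated with agonist L165041 at 300 nM final during compound exposure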; note: potency is the fitted concentration of half-maximal effect). The method, boiled down:
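Agonist L165041 (300 nM final) added with compound to PPARd-bla HEK293H UAS-bla reporter cells; 17 h incubation at 37 C. Read-out: LiveBLAzer FRET substrate, 2 h at room temperature, fluorescence intensity.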

Assay [8] deals with Estrogen receptor beta (Homo sapiens) (UniProt Q92731). In words: qHTS assay to identify small molecule antagonists of the estrogen receptor beta (ER-beta) signaling pathway (AID 1259378; active = well fitted inhibition curve with a large enough effect in the signal ratio in the repeat runs, not every such curve was filed as active; the % refers to the signal ratio; note: potency is the fitted concentration of half-maximal effect). The method, boiled down:
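ER-beta-UAS-bla HEK293T (GripTite) cells in 2% charcoal-stripped FBS medium were preincubated 6 hr at 37C, dosed with compound, then stimulated with 1 nM E2 (final) for 16 hr; beta-lactamase reporter read by B/G FRET fluorescence after 2 hr substrate loading.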

Assay [9] addresses Progesterone receptor (Homo sapiens) (UniProt P06401). Description: qHTS assay to identify small molecule antagonists of the progesterone receptor (PR) signaling pathway (AID 1346795; active = well fitted inhibition curve with a large enough effect in the signal ratio in the repeat runs, not every such curve was filed as active; the % refers to the signal ratio; note: potency is the fitted concentration of half-maximal effect). In short, it runs like this:
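Screening used a GripTite HEK293T line with PR-responsive UAS-beta-lactamase. Cells were challenged with compound in the presence of 1 nM R5020 final for 16 hr at 37C; B/G FRET substrate, 2 hr room temperature, fluorescence.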

Assay [10] can be described thus: qHTS assay for small molecules that induce genotoxicity in human embryonic kidney cells expressing luciferase-tagged ATAD5 - cell viability (AID 651634; calls by dose curve; note: nearly all actives have a fitted effect of over 25% in size). The method, boiled down: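 Cytotoxicity counter-readout: after 15.5 hr compound treatment at 37C, live-cell protease activity in ATAD5-luciferase HEK293T cells measured by CellTiter-Fluor fluorescence, 30 min development at 37C.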

Assay [11] in a line: qHTS assay to test for compound auto fluorescence at 460 nm (blue) in HepG2 cells (AID 720687). The method, boiled down: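 Cells (2,000/well in MEM with 10% FBS) attached overnight at 37 C, then were exposed to compound or DMSO for 1 hr at 37 C, 5% CO2. Fluorescence read at Ex/Em 405/460 nm, expressed as triamterene-equivalent signal.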
A short description of assay [12]: qHTS assay for identifying genotoxic compounds that show differential cytotoxicity against isogenic chicken DT40 cell lines with known DNA damage response pathways - wild type cell line (AID 743012). Note: nearly all actives have a fitted effect of over 60% in size. Note: potency is the fitted concentration of half-maximal effect. In short, it runs like this:
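Viability by ATP luminescence (CellTiter-Glo, 30 min RT) after 40 h compound treatment at 37 C/5% CO2, using 300 parental DNA repair-proficient DT40 cells per well.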

The nature of assay [13]: qHTS assay to identify small molecule antagonists of the androgen receptor (AR) signaling pathway - cell viability counter screen (AID 743033; note: nearly all actives have a fitted effect of over 45% in size; note: potency is the fitted concentration of half-maximal effect).
Assay [14] can be described thus: qHTS assay to identify small molecule antagonists of the androgen receptor (AR) signaling pathway using the MDA cell line - cell viability counter screen (AID 743041; note: nearly all actives have a fitted effect of over 45% in size; note: potency is the fitted concentration of half-maximal effect). In short, it runs like this:
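qHTS viability read-out; MDA-kb2 AR-luc; R1881-stimulated; 16 h exposure at 37C, 0% CO2; CellTiter-Fluor, 30 min; fluorescence intensity.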

For assay [15], the target named is Estrogen receptor (Homo sapiens) (UniProt P03372). Description: qHTS assay to identify small molecule agonists of the estrogen receptor alpha (ER-alpha) signaling pathway (AID 743075; calls by dose curve).
A short description of assay [16]: qHTS assay to identify small molecule antagonists of the estrogen receptor alpha (ER-alpha) signaling pathway using the BG1 cell line - cell viability counter screen (AID 743081).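 Note: compound given together with 17beta-estradiol as the ER stimulus; series mostly up to about 70 µM; nearly all actives have a fitted effect of over 45% in size.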
Assay [17] in a line: qHTS assay to identify aromatase inhibitors - cell viability counter screen (AID 743084).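 Note: cells stimulated with testosterone during compound exposure; nearly all actives have a fitted effect of over 55% in size.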 Note: potency is the fitted concentration of half-maximal effect.
Assay [18] concerns the target Nuclear receptor ROR-gamma (Homo sapiens) (UniProt P51449). In words: qHTS assay to identify small molecule antagonists of the retinoid-related orphan receptor gamma (ROR-gamma) signaling pathway (AID 1159521; note: nearly all actives have a fitted effect of over 50% in size; note: potency is the fitted concentration of half-maximal effect). The method, boiled down:
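CHO cells expressing RORγ under a TET-on promoter, luciferase under RORE control. Dox 1 uM final, 16 h; compounds added 2 h prior. Luminescence decrease measured.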

A short description of assay [19]: qHTS assay to identify small molecule that activate the aryl hydrocarbon receptor (AhR) signaling pathway - cell viability counter screen (AID 743086). Note: nearly all actives have a fitted effect of over 45% in size. Note: potency is the fitted concentration of half-maximal effect. In short, it runs like this: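 HepG2-AhR-luc (HG2L7.5c1) cells, 4000/well, were preincubated 5 h at 37C, exposed to compound in qHTS format for 24 hr at 37C, then given CellTiter-Fluor for 30 min; viability was read as fluorescence in the reporter wells.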

Assay [20] concerns the target Androgen receptor (Homo sapiens) (UniProt P10275). Description: qHTS assay to identify small molecule antagonists of the androgen receptor (AR) signaling pathway using the MDA cell line in the presence of 0.5 nM R1881 (AID 1259243). Note: nearly all actives have a fitted effect of over 50% in size. Note: potency is the fitted concentration of half-maximal effect. In short, it runs like this: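 Luminescent reporter readout (ONE-Glo, 30 min, room temperature) after 16 hr co-treatment of MDA-kb2 cells with test compounds and 0.5 nM R1881 final, at 37C without CO2. The MMTV-driven luciferase responds to both AR and GR.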

Values joined by “and” are separate entries in the source; they are usually repeats but may differ in a detail not shown here. Identical values can stand only once. Records with an inconclusive call do not appear. Some structures have more than one record in an assay (separate samples or runs), and their calls can disagree. Active and inactive are the calls of the source. Unless noted, calls come from the whole dose curve; as a rule, active = well fitted curve in the direction sought with a large enough effect in the repeat runs; inconclusive = weak or mixed curves; inactive = no such curve, though single readings can be large; an effect the other way counts as inactive or inconclusive.

Androgen receptor (Homo sapiens), sequence (P10275 whole entry, looked up): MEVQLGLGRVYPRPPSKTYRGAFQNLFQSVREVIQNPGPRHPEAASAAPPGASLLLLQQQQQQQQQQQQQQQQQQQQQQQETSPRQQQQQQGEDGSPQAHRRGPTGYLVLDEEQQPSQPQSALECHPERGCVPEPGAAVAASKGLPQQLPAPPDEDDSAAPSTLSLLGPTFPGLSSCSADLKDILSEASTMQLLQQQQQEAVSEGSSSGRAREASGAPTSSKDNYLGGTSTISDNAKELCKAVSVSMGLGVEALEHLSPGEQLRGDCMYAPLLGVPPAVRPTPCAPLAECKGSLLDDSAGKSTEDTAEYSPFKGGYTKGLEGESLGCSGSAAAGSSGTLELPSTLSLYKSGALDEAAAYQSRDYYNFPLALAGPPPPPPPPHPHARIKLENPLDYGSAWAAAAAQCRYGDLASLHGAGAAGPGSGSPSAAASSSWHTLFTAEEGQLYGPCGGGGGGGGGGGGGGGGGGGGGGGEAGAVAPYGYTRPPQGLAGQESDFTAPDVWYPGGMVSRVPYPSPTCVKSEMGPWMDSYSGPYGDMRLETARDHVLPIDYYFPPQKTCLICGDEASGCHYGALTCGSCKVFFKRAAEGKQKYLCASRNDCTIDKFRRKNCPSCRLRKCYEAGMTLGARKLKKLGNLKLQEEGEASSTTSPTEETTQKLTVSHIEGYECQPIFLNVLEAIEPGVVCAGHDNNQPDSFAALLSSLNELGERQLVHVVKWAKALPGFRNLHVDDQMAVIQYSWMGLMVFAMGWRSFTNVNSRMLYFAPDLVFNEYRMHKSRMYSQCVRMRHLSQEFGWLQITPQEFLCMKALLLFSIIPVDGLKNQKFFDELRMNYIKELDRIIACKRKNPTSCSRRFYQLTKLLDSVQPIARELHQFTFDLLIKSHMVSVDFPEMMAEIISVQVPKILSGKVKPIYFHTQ
Estrogen receptor (Homo sapiens), sequence (P03372 whole entry, looked up): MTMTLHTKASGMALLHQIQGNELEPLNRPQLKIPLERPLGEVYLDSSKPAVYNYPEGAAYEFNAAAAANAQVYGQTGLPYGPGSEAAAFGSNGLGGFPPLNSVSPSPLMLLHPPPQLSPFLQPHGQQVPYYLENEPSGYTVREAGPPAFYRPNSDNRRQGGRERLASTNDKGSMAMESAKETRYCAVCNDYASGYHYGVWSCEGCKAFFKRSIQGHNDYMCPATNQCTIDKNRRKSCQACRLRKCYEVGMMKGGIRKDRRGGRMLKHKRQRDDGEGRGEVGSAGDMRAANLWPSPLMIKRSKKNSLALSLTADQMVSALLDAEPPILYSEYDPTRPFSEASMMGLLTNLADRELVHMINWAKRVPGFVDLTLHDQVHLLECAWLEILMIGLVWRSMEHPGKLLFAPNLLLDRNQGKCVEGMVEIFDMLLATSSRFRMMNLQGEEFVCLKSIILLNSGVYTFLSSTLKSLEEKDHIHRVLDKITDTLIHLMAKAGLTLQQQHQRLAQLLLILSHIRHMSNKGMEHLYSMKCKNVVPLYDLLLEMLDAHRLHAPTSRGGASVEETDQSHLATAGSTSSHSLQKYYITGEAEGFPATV
Glucocorticoid receptor (Homo sapiens), sequence (P04150 whole entry, looked up): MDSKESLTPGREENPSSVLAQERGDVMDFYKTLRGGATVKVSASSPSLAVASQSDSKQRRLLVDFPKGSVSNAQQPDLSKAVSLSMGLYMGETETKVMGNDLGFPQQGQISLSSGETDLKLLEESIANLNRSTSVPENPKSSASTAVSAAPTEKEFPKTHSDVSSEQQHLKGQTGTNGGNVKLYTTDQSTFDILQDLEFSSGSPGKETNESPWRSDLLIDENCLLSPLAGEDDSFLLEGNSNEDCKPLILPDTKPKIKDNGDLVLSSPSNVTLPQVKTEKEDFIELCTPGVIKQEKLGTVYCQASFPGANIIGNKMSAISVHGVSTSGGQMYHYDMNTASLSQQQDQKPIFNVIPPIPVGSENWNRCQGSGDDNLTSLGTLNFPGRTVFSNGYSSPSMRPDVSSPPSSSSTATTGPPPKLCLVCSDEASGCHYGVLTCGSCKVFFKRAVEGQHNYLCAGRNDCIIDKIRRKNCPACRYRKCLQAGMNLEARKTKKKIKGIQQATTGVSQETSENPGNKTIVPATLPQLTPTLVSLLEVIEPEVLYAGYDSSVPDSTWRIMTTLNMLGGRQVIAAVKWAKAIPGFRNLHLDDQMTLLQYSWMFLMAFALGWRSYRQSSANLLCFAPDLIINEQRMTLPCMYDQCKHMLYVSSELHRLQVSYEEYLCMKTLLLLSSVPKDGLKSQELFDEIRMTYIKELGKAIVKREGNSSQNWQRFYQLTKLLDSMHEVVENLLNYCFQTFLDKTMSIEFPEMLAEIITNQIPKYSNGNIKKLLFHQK
Peroxisome proliferator-activated receptor delta (Homo sapiens), sequence (Q03181 whole entry, looked up): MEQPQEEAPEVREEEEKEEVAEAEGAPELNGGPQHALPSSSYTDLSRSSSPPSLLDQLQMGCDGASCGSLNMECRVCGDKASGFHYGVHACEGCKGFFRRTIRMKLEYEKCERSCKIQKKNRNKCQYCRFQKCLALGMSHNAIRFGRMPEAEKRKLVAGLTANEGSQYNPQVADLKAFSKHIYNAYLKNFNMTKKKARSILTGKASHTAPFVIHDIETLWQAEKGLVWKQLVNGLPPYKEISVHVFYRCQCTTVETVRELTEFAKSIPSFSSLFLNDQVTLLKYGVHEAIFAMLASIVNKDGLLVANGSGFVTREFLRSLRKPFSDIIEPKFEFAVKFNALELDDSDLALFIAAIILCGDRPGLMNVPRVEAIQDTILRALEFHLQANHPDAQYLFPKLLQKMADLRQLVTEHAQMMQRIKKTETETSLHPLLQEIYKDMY
Progesterone receptor (Homo sapiens), sequence (P06401 whole entry, looked up): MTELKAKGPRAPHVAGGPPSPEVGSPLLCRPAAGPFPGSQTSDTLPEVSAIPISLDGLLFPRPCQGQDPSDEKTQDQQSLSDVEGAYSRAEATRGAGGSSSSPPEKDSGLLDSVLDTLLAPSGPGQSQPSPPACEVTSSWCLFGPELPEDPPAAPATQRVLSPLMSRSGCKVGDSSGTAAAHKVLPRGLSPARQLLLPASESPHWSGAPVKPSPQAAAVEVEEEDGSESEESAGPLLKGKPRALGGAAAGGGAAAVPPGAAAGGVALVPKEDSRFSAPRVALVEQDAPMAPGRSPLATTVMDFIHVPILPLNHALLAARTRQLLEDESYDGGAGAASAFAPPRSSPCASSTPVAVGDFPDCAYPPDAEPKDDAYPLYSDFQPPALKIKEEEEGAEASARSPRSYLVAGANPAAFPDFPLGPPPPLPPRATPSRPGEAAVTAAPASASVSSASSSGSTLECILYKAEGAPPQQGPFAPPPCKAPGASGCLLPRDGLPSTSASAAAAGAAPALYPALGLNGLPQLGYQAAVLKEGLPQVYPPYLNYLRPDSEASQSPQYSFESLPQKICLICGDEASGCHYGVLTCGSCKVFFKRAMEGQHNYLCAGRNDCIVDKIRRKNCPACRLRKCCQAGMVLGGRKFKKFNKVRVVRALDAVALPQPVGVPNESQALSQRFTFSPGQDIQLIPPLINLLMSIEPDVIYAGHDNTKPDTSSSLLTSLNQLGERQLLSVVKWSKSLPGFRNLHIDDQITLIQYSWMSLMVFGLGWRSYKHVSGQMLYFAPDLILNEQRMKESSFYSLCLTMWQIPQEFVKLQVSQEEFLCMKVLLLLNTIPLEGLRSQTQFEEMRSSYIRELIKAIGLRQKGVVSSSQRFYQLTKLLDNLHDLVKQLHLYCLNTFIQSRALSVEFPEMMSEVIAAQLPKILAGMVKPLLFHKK
Estrogen receptor beta (Homo sapiens), sequence (Q92731 whole entry, looked up): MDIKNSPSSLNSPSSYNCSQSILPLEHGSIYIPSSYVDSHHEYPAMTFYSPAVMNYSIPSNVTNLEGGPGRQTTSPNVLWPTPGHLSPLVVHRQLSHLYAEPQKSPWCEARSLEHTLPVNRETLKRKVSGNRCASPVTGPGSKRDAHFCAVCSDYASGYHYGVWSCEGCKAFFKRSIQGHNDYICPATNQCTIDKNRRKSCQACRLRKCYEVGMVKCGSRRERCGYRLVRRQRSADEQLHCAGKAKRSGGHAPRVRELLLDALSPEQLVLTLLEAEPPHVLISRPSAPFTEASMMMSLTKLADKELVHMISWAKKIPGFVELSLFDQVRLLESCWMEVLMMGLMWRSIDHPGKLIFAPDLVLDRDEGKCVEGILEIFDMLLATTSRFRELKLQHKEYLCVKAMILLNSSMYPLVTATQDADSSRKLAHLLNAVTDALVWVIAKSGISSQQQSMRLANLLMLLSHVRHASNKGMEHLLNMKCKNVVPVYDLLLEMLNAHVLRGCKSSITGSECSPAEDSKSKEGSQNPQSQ

Turning to `CC1COC(Cn2cncn2)(c2ccc(Oc3ccc(Cl)cc3)cc2Cl)O1` (stereo not drawn), the Potency result in [1] and in assay [5] was “inactive” throughout. Moreover, the call in [2] was inactive. Further, the Potency was 43.6 µM (active) in assay [3]; 48.6 µM (active) in assay [4]; 49 µM (active) in [6]; 49 µM (active) in assay [7]; 27.3 µM (active) in assay [8]; 24.3 µM (active) in assay [9].
For `CN1CSC(=S)N(C)C1`, the Potency entry in assay [10], in assay [11], in assay [15] and in [16] was “inactive” throughout. The Potency in [12] is 6.08 µM (active) and 5.43 µM (active); in assay [13], 5.47 µM (active) and 3.46 µM (active); in assay [14], 24.3 µM (active); in assay [4], 30.5 µM (active); in assay [17], 10.8 µM (active) and 27.2 µM (active); in assay [6], 3.87 µM (active). Moreover, the Potency in [18] is 964 nM (active) and 2.16 µM (active); in assay [8], 24.2 µM (active); in assay [9] it was 19.2 µM (active) and 8.61 µM (active).
On to `Cc1ccc(N(SC(F)(Cl)Cl)S(=O)(=O)N(C)C)cc1`, for which, in assay [2], the call was inactive. Besides, the Potency entry in [11] was “inactive”. For the same molecule, the Potency is 3.47 µM (active) in [13]; 54.5 µM (active) in [14]; 2.73 µM (active) in [4]; 34.4 µM (active) in assay [17]; 48.6 µM (active) in assay [19]; 19.5 µM (active) in [6]. Moreover, the Potency is 15.4 µM (active) in assay [20] and 13.7 µM (active) in [8].
Regarding `CCN(CC)C(=O)Cl`, the Potency result in [18], in assay [20], in [8] and in [9] was “inactive” in each case.
For `Cc1cccc([N+](=O)[O-])c1C`, the Potency entry in assay [7] was “inactive”.
In the case of `Nc1ccc(Cl)cc1Cl`, the Potency result in assay [5] is “inactive”.
Take `OC(Cc1ccccc1Cl)(Cn1[nH]cnc1=S)C1(Cl)CC1` (stereo not drawn): the figures for the Potency in assay [20] and in assay [9] were 54.5 µM (active) and 24.3 µM (active), respectively.
For `Brc1ccc(-c2ccccc2)cc1`, the Potency entry in [3] is “inactive”.
As to `Brc1ccc(Br)c(Br)c1`, in assay [5], the Potency entry is “inactive”.
Turning to `Fc1c(F)c(F)c(Br)c(F)c1F`, the Potency entry in assay [7] is “inactive”.
`Cc1cc(C(C)(C)c2ccc(O)c(C)c2)ccc1O`: the Potency entry in assay [1], in [14], in assay [4], in assay [16] and in [5] was “inactive” each time. Besides, the Potency is 13.1 µM (active) in [3] and 4.62 µM (active) in assay [20].
Take `Cc1ccccc1N=O`: the Potency entry in assay [7] is “inactive”.
As for `CCc1cccc(C)c1N`, in [3], the Potency entry is “inactive”.
For the molecule `ClC1=C(Cl)[C@]2(Cl)[C@@H]3[C@@H](Cl)[C@H]4O[C@H]4[C@@H]3C1(Cl)C2(Cl)Cl`, the Potency result in assay [1], in assay [10], in [11], in [13], in [14] and in assay [15] was “inactive” in each case. For the same molecule, the Potency entry in assay [16], in assay [17], in assay [19], in assay [7] and in assay [8] was “inactive” each time. Moreover, in [2], the molecule was classed as inactive. Moreover, the Potency in [12] is 61.1 µM (active); in [6], 54.9 µM (active).
Regarding `c1ccc2c(c1)Sc1ccccc1N2CC1CN2CCC1CC2` (stereo not drawn), the Potency result in assay [1], in assay [11], in assay [16] and in assay [17] was “inactive” in each case. Besides, the Potency in assay [3] was 21.3 µM (active); in [12], 5.96 µM (active); in assay [6] it was 10.6 µM (active); in [7], 11.9 µM (active); in [9], 26.6 µM (active).
Consider `C=CC(=O)OCCCCCCCC(C)C`, for which the Potency entry in [8] was “inactive”.
Consider `Cc1cccc(C)c1[N+](=O)[O-]`, for which the Potency entry in assay [3] was “inactive”.
For `Clc1ccccc1-c1ccccc1Cl`, the Potency result in assay [10], in [12], in assay [13], in [14], in [4] and in assay [16] was “inactive” each time. Also, the Potency entry in [19], in [5], in [6], in [7] and in assay [9] was “inactive” in each case. Further, in [2], the call was inactive.
For the molecule `CCOC(=O)C(O)(c1ccc(Cl)cc1)c1ccc(Cl)cc1`, the molecule was called inactive in [2]. For the same molecule, the Potency result in assay [11], in assay [15], in assay [16] and in assay [5] was “inactive” in each case. Besides, the Potency was 6.18 µM (active) and 19.3 µM (active) in [12]; 61.8 µM (active) in assay [14]; 6.18 µM (active) in [4]; 6.18 µM (active) in [17]; 61.8 µM (active) and inactive in [19]; 13.9 µM (active) and 43.6 µM (active) in assay [6]. Also, the Potency in assay [20] was 13.8 µM (active) and 21.7 µM (active); in assay [8] it was 30.9 µM (active) and 54.5 µM (active); in assay [9], 13.8 µM (active) and 13.7 µM (active).

The values above are taken from PubChem BioAssay (Tox21).
